Where “and” joins values, the source holds several entries; their conditions need not be identical. Equal values may be shown once. Values without a mark were called inactive. Records with an inconclusive call do not appear. Calls of active or inactive are those of the source. Unless noted, the call rests on the fitted dose curve; in most records, active means well fitted curve in the direction sought with a large enough effect in the repeat runs; inconclusive means weak or mixed curves; inactive means no such curve, though single readings can be large; an effect the other way counts as inactive or inconclusive.

This is an account of results in PubChem BioAssay (Tox21).

Test [1] is described as follows: qHTS assay to test for compound auto fluorescence at 590 nm (red) in HepG2 cell free culture (AID 720684). The method, boiled down: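 No cells present: MEM + 10% FBS only. Compound pinned in, red label read (540/590 nm). Activity = fluorescence equivalent to Rose Bengal sodium.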
(Quantitative high-throughput screening tests each substance at several concentrations.)

The nature of test [2]: qHTS assay to test for compound auto fluorescence at 460 nm (blue) in HepG2 cell free culture (AID 720685). A digest of the protocol:
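Cell-free plates of MEM plus 10% FBS received 23 nL compound or DMSO vehicle; blue-channel (405/460 nm) intensity scored against triamterene as reference fluorophore.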

Test [3] is described as follows: qHTS assay to test for compound auto fluorescence at 535 nm (green) in HepG2 cell free culture (AID 720686).
Test [4] in a line: qHTS assay to test for compound auto fluorescence at 460 nm (blue) in HepG2 cells (AID 720687). The method, boiled down:
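Blue-channel autofluorescence (Ex/Em 405/460 nm, triamterene-equivalent) was measured after 1 hr compound exposure at 37 C, 5% CO2. Cells were HepG2, plated overnight at 37 C in MEM plus 10% FBS.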

The target in test [5] is Glucocorticoid receptor (Homo sapiens) (UniProt P04150). Briefly: qHTS assay to identify small molecule agonists of the glucocorticoid receptor (GR) signaling pathway (AID 720691; active means well fitted activation curve with a large enough effect in the signal ratio in the repeat runs, not every such curve was filed as active; the % refers to the signal ratio). The method, boiled down:
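Steps: seed GR-bla HeLa cells, incubate 4 h at 37 C/5% CO2; pin-transfer DMSO-dissolved compounds; incubate 18 h at 37 C; add LiveBLAzer B/G FRET substrate; after 2 h at room temperature, measure fluorescence.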

Test [6] has the same target. Briefly: qHTS assay to identify small molecule antagonists of the glucocorticoid receptor (GR) signaling pathway (AID 720692; active means well fitted inhibition curve with a large enough effect in the signal ratio in the repeat runs, not every such curve was filed as active; the % refers to the signal ratio; further: potency means the concentration at half of the fitted maximal effect). The method, boiled down:
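Antagonism was scored as loss of dexamethasone-driven (5 nM final) reporter signal in HeLa cells bearing a glucocorticoid response element–beta-lactamase construct, after 18 h compound exposure at 37 C and 2 h FRET substrate loading.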

Test [7] can be described thus: qHTS assay to identify small molecule antagonists of the glucocorticoid receptor (GR) signaling pathway - cell viability counter screen (AID 720693). Further: nearly all actives have a fitted effect of over 55% in size. Further: potency means the concentration at half of the fitted maximal effect.
Test [8] in a line: qHTS assay for identifying genotoxic compounds that show differential cytotoxicity against isogenic chicken DT40 cell lines with known DNA damage response pathways - wild type cell line (AID 743012). Further: nearly all actives have a fitted effect of over 60% in size. Further: potency means the concentration at half of the fitted maximal effect. The method, boiled down: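 Cytotoxicity in repair-proficient parental chicken DT40 cells serves as the comparator for Rad54/Ku70- and Rev3-deficient lines. Cells were exposed to compounds for 40 h at 37 C/5% CO2, and ATP-based luminescence (CellTiter-Glo) measured viability.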

Test [9] in a line: qHTS assay for identifying genotoxic compounds that show differential cytotoxicity against isogenic chicken DT40 cell lines with known DNA damage response pathways - Rev3 mutant cell line (AID 743014). Further: nearly all actives have a fitted effect of over 55% in size. Further: potency means the concentration at half of the fitted maximal effect.
Test [10] in a line: qHTS assay for identifying genotoxic compounds that show differential cytotoxicity against isogenic chicken DT40 cell lines with known DNA damage response pathways - Rad54/Ku70 mutant cell line (AID 743015). Further: nearly all actives have a fitted effect of over 60% in size. Further: potency means the concentration at half of the fitted maximal effect.
Test [11] can be described thus: qHTS assay to identify small molecule antagonists of the androgen receptor (AR) signaling pathway - cell viability counter screen (AID 743033; further: nearly all actives have a fitted effect of over 45% in size; further: potency means the concentration at half of the fitted maximal effect).
A short description of test [12]: qHTS assay to identify small molecule antagonists of the androgen receptor (AR) signaling pathway using the MDA cell line - cell viability counter screen (AID 743041; further: nearly all actives have a fitted effect of over 45% in size; further: potency means the concentration at half of the fitted maximal effect). A digest of the protocol:
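Using the breast carcinoma line MDA-kb2 AR-luc, test chemicals were co-incubated with R1881 for 16 h; CellTiter-Fluor reagent, added at 15.5 h, provided a fluorescence measure of live cells.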

The nature of test [13]: qHTS assay to test for compound auto fluorescence at 460 nm (blue) in HEK293 cell free culture (AID 720681). The method, boiled down: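 Blue fluorescence (Ex 405/Em 460 nm, triamterene-equivalent) was read immediately after pin transfer of compound or DMSO into medium (DMEM, 10% FBS) without cells.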
Test [14] can be described thus: qHTS assay to test for compound auto fluorescence at 535 nm (green) in HEK293 cell free culture (AID 720682). A digest of the protocol:
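Cell-free medium (DMEM, 10% FBS) receives compound or DMSO by pintool. Plate read directly at Ex 485/Em 535 nm. Signal converted to fluorescein equivalency.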

Test [15] is described as follows: qHTS assay to test for compound auto fluorescence at 590 nm (red) in HEK293 cell free culture (AID 720683). The method, boiled down:
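Red-channel autofluorescence of compounds in culture medium (DMEM, 10% FBS), no cells, measured at 540/590 nm. Rose Bengal sodium is the reference fluorophore for equivalence.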

The target in test [16] is Androgen receptor (Homo sapiens) (UniProt P10275). The test can be described thus: qHTS assay to identify small molecule antagonists of the androgen receptor (AR) signaling pathway (AID 743035; active means well fitted inhibition curve with a large enough effect in the signal ratio in the repeat runs, not every such curve was filed as active; the % refers to the signal ratio). The method, boiled down: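 Steps: seed AR-UAS-bla GripTite HEK293 cells, incubate 4 h at 37C; pin in test compound, then add agonist R1881; incubate 16 h at 37C; add LiveBLAzer B/G FRET substrate, 2 h at room temperature; read fluorescence.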
Sequence of Androgen receptor (Homo sapiens) (P10275 whole entry, looked up): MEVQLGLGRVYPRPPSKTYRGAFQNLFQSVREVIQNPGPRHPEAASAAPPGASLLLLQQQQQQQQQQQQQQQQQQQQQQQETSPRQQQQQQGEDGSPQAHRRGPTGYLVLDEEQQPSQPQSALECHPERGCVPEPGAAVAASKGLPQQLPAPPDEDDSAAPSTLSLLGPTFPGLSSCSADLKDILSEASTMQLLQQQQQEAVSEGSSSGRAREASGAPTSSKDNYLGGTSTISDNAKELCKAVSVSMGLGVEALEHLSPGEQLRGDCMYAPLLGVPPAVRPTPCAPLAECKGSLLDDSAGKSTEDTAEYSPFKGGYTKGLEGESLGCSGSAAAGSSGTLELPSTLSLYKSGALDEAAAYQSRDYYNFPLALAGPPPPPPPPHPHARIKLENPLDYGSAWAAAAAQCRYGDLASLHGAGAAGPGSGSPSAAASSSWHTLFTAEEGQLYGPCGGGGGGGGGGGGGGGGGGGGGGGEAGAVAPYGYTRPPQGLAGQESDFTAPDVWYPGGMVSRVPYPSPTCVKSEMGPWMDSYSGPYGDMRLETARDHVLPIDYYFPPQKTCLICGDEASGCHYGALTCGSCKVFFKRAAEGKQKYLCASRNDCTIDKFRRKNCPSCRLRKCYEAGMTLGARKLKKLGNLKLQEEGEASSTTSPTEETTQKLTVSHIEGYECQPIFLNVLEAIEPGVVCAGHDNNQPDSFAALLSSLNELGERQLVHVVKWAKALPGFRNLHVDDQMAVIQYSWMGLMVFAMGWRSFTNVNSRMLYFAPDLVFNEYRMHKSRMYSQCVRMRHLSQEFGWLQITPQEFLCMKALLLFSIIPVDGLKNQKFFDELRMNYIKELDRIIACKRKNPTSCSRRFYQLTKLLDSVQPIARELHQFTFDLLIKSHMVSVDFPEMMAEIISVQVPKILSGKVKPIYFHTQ

The target is the same in test [17]. The test can be described thus: qHTS assay to identify small molecule antagonists of the androgen receptor (AR) signaling pathway using the MDA cell line (AID 743042; further: nearly all actives have a fitted effect of over 55% in size). The method, boiled down: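 Antagonist mode: compounds plus R1881 agonist added to MDA-kb2 AR-luc cells, incubated 16 h at 37C. Luciferase reporter luminescence quantified, with multiplexed CellTiter-Fluor readout for cell viability.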

Test [18] has the same target. Briefly: qHTS assay to identify small molecule agonists of the androgen receptor (AR) signaling pathway using the MDA cell line (AID 743040; further: nearly all actives have a fitted effect of over 20% in size). The method, boiled down: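 Stable MMTV-luciferase reporter in MDA-kb2 cells; note the promoter carries GR as well as AR response elements. 16 h compound treatment, 37C, 0% CO2; ONE-Glo luminescence endpoint.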
On the % scale 0 is the no-effect control and ±100 the full control effect.

Sequence of Glucocorticoid receptor (Homo sapiens) (P04150 whole entry, looked up): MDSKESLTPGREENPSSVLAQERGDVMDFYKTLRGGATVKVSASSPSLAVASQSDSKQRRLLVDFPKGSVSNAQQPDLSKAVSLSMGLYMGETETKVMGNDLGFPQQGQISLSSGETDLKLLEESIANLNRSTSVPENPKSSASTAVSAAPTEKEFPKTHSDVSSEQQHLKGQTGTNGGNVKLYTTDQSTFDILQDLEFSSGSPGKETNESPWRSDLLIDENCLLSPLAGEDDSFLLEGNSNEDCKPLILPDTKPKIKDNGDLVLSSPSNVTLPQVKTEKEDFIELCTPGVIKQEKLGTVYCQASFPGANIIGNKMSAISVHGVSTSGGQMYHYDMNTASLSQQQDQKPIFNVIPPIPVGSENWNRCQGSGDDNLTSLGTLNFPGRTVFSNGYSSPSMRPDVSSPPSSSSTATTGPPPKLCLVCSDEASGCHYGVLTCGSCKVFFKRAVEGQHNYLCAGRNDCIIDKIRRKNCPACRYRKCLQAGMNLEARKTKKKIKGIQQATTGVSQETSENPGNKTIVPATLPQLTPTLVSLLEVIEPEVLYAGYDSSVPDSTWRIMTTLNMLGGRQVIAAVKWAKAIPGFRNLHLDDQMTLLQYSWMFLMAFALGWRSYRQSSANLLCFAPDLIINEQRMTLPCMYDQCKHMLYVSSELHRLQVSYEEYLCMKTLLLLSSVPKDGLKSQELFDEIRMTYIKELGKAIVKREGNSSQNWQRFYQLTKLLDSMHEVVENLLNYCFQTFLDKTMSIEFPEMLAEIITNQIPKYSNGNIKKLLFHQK

With `Cc1ccc(C(C)C)cc2c(C)ccc1-2`, the Potency result in [1], in [2], in test [3], in [4], in test [5] and in [6] was “inactive” in each case. Moreover, the Potency result in test [7], in [8], in [9], in test [10], in test [11] and in test [12] was “inactive” each time.
Consider `O=C(O)O`, for which the fluorescence, % of fluorescent control in [13] was 0.0957% [at 3.72 µM]; in test [2], 0.0077% [at 3.72 µM]; in test [4], -0.0691% [at 3.72 µM]. The activity change in [14] is -0.0576% [at 3.72 µM, stronger effect = higher value]. In addition, the fluorescence, % of Rose Bengal in [1] was 0.0094% [at 3.72 µM]. Also, the fluorescence, % of fluorescein control in [3] is 0.0195% [at 3.72 µM]. In addition, the activation in test [5] was -0.133% [at 6.9 µM]. Besides, in [6], the activity change, negative = inhibition was -1.88% [at 7.04 µM]. Further, the viability change, negative = cytotoxic in [7] is 4.34% [at 7.04 µM]; in test [12], -5.91% [at 8.47 µM]. Further, the activity change, negative = cytotoxicity in [8] is -8.76% [at 8.52 µM]; in test [10] it was -2.06% [at 8.55 µM]; in [11], -8.19% [at 7.04 µM].
As to `O=C(O)c1cc(-c2ccc(F)cc2F)ccc1O`, the activity change in test [14] was -0.026% [at 18.6 µM, stronger effect = higher value]. In addition, the fluorescence, % of fluorescent control is -0.0186% [at 18.6 µM] in test [15], -0.0315% [at 18.6 µM] in test [2] and -0.098% [at 18.6 µM] in [4]. Also, the fluorescence, % of Rose Bengal in test [1] was -0.0804% [at 18.6 µM]. Further, in test [3], the fluorescence, % of fluorescein control is -0.0114% [at 18.6 µM]. The Potency entry in test [5], in test [7], in test [8], in test [9], in test [11] and in test [12] was “inactive” in each case.
On to `CNc1ccc([N+](=O)[O-])cc1`, for which the Potency result in test [13], in test [14], in [15], in test [1], in [2] and in [3] was “inactive” each time. Also, the Potency entry in test [7], in [11], in [16] and in test [17] was “inactive” in each case. Moreover, the Potency in test [10] is 68.7 µM (active).
On to `S=c1nccc[nH]1`, for which the Potency entry in test [13], in test [14], in [15], in test [1], in test [2] and in test [3] was “inactive” throughout. The Potency result in [4], in [7], in [11] and in test [12] was “inactive” throughout.
For the compound `CC(CCc1ccccc1)NCC(O)c1ccc(O)c(C(N)=O)c1` (stereo not given), the Potency result in test [14], in [15], in test [1], in test [2], in test [3] and in test [4] was “inactive” in each case. In addition, the Potency result in test [5], in test [7], in [8], in [9], in [10] and in [11] was “inactive” each time. The Potency result in [12] was “inactive”.
`C=CCCC(=O)/C=C/C1C(C)=CCCC1(C)C` (stereo not given): the Potency result in test [13], in test [15], in test [1], in [2], in test [3] and in [4] was “inactive” each time. The Potency result in test [5], in [6], in test [7], in test [8], in [11] and in [12] was “inactive” throughout.
As for `CC(C)(C)CC(C)(C)c1ccc(Nc2ccc(C(C)(C)CC(C)(C)C)cc2)cc1`, in test [14], the activity change is 0.0494% [at 3.72 µM, stronger effect = higher value]. Moreover, the values for the fluorescence, % of fluorescent control in [15], in test [2] and in test [4] were 0.0404% [at 3.72 µM], 0.0515% [at 3.72 µM] and 0.0384% [at 3.72 µM], respectively. The fluorescence, % of Rose Bengal in test [1] was 0.189% [at 3.72 µM]. Also, the fluorescence, % of fluorescein control in test [3] was 0.0526% [at 3.72 µM]. Further, in [5], the activation was -1.13% [at 6.9 µM]. For the same compound, the activity change, negative = inhibition in [6] was -25.8% [at 7.04 µM]. The viability change, negative = cytotoxic in test [7] was -8.5% [at 7.04 µM]; in test [12], -4.37% [at 8.47 µM]. In addition, the results for the activity change, negative = cytotoxicity in test [10] and in test [11] were 9.12% [at 8.55 µM] and 1.05% [at 7.04 µM], respectively.
Regarding `OC/C=C/CO`, the Potency entry in test [13], in test [14], in [15], in test [1], in [2] and in test [3] was “inactive” each time. For the same compound, the Potency result in test [4], in test [7], in [8], in test [9], in test [10] and in test [11] was “inactive” throughout. For the same compound, the Potency result in [12] was “inactive”.
Turning to `OC[C@H]1O[C@H](O[C@H]2O[C@H](CO)[C@@H](O)[C@H](O)[C@H]2O)[C@H](O)[C@@H](O)[C@@H]1O`, the Potency result in test [13], in [14], in test [1], in test [2], in test [3] and in test [5] was “inactive” in each case. The Potency result in test [6], in [7], in test [11], in test [16], in test [12] and in test [17] was “inactive” throughout. Besides, the result in test [18] was inactive.
For `Cc1c(C)c([N+](=O)[O-])c(C(C)(C)C)c([N+](=O)[O-])c1C`, the Potency entry in test [14], in [15], in test [1], in [2], in [3] and in [4] was “inactive” in each case. The Potency result in [7], in [8], in [10], in [11] and in test [12] was “inactive” each time.
As for `CC[N+](CC)(CC)CCOc1ccc(/C=C/c2ccccc2)cc1`, the Potency entry in [14], in test [15], in test [1], in test [2], in test [3] and in test [4] was “inactive” in each case. Besides, the Potency result in test [5], in test [6] and in test [11] was “inactive” each time. The Potency was 944 nM (active) and 750 nM (active) in test [8]; 750 nM (active) and 668 nM (active) in [9]; 944 nM (active) and 750 nM (active) in test [10]; 29.8 µM (active) in test [12].
Take `CC[C@H](C)COC(=O)/C=C/c1ccc(N=Cc2ccc(OC)cc2)cc1`: the Potency entry in [13], in test [14], in [15], in test [1], in [2] and in test [3] was “inactive” in each case. The Potency result in [5], in test [6], in [7] and in test [12] was “inactive” in each case. Also, in test [9], the Potency is 61 µM (active).
In the case of `CCCCCCCC/C=C\CCCCCCCCN`, the Potency entry in test [13], in test [14], in test [15], in [1], in test [2] and in test [3] was “inactive” in each case. The Potency entry in test [4], in test [7], in test [9], in [10], in test [11] and in [12] was “inactive” each time.
Turning to `CCCCCCCCCCCCCC[N+](C)(C)C`, the Potency result in test [13], in test [14], in [1], in [2], in [3] and in test [4] was “inactive” in each case. The Potency is 15.5 µM (active) in [6]; 13.4 µM (active) and 29.9 µM (active) and 13.8 µM (active) in test [7]; 237 nM (active) and 527 nM (active) and 217 nM (active) in test [8]; 298 nM (active) and 469 nM (active) and 193 nM (active) in test [9]; 15.1 µM (active) and 21.8 µM (active) in [11]; 18.8 µM (active) and 41.8 µM (active) in test [12].
